{"source": "PubChem BioAssay (NCATS)", "note": "Results filed as inconclusive are left out. Values without a mark were called inactive. Activity calls are given as the source filed them. Calls come from the whole dose curve; as a rule, active = well fitted cell-killing curve with a large enough effect; inconclusive = small, poorly fitted or top-dose-only effect; inactive = flat fitted curve, though single readings scatter. Potency is the fitted concentration of half-maximal effect."}
{"assay": "qHTS of pediatric cancer cell lines to identify multiple opportunities for drug repurposing: Primary screen for RD cells (AID 1347104); note: nearly all actives have a fitted effect of over 55% in size;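 for activity change, negative = cytotoxic: plate controls were DMSO for no effect and bortezomib for full effect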", "conditions": "RD rhabdomyosarcoma viability, CellTiter-Glo luminescence, 48 h; series mostly up to 46 µM; activity change, negative = cytotoxic: at the top concentration", "summary_of_the_method": "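Plated cells (500-1,000 per well, growth media) were allowed to settle for 5 hours, treated with compound dilutions for 48 hours, then lysed with CellTiter-Glo for 15 min at room temperature before luminescence reading.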"}
{"molecule": "CCc1ccc(C(=O)Nc2cc(CN3CCN(C)CC3)cc(C(F)(F)F)c2)cc1C#Cc1cnc2ccnn2c1", "Potency": "18.7 µM (active)"}
{"molecule": "Cc1[nH]c(C=C2C(=O)Nc3ccccc32)c(C)c1CCC(=O)O", "Potency": "18.7 µM (active)"}
{"molecule": "COc1cc2ncnc(Nc3cccc(Br)c3)c2cc1OC", "Potency": "0.935 µM (active)"}
{"molecule": "N[C@H]1CN(c2c(F)cc3c(=O)c(C(=O)O)cn(C4C[C@@H]4F)c3c2Cl)CC12CC2", "note": "(stereo not given in full)", "activity change, negative = cytotoxic": "-9.78%"}
{"molecule": "Nc1nc(N)c2nc(-c3cccc(O)c3)c(-c3cccc(O)c3)nc2n1", "Potency": "11.8 µM (active)"}
{"molecule": "COc1cc(OC)cc(-c2ccc3ncc4ccc(=O)n(-c5ccc(N6CCNCC6)c(C(F)(F)F)c5)c4c3c2)c1", "Potency": "8.33 µM (active)"}
{"molecule": "CN(N=O)C(=O)N[C@H]1C(O)OC(CO)[C@@H](O)[C@H]1O", "note": "(stereo not given in full)", "activity change, negative = cytotoxic": "-2.44%"}
{"molecule": "C[C@H](CCC(=O)O)[C@H]1CCC2C3C[C@H](O)[C@@H]4C[C@H](O)CC[C@]4(C)C3CC[C@@]21C", "note": "(stereo not given in full)", "activity change, negative = cytotoxic": "-13.1%"}
{"molecule": "CC(C)[C@H](CO)Nc1nc(Nc2cccc(Cl)c2)c2ncn(C(C)C)c2n1", "Potency": "18.7 µM (active)"}
{"molecule": "CC(C)NC[C@@H](C(=O)N1CCN(c2ncnc3c2[C@H](C)C[C@H]3O)CC1)c1ccc(Cl)cc1", "Potency": "1.18 µM (active)"}
{"molecule": "COc1ccc(C(C)=O)c(O)c1", "Potency": "16.6 µM (active)"}
{"molecule": "O=C1NC(O)CCN1[C@@H]1O[C@H](CO)[C@H](O)[C@H]1O", "note": "(stereo not given in full)", "activity change, negative = cytotoxic": "3.7%"}
{"molecule": "CCN(CC)Cc1ccc2cc(COC(=O)Nc3ccc(C(=O)NO)cc3)ccc2c1", "Potency": "2.35 µM (active)"}
{"molecule": "CNC(=O)c1cccc(-c2ccc3c(N4CCOC[C@H]4C)nc(N4CCOC[C@H]4C)nc3n2)c1", "Potency": "0.148 µM (active)"}
{"molecule": "NC1=N[C@H]2[C@H](CS[C@H]2CCCCC(=O)O)N1", "activity change, negative = cytotoxic": "-2.67% [at 16.1 µM]"}
{"molecule": "C=CCNc1c(O)cc2c(O)c1C[C@@H](C)C[C@H](OC)[C@@H](O)[C@@H](C)C=C(C)[C@H](OC(N)=O)[C@@H](OC)C=CC=C(C)C(=O)N2", "Potency": "0.264 µM (active)"}
{"molecule": "O=C(NC1CC1)c1cccc(-c2ccc3c(NC(=O)C4CC4)n[nH]c3c2)c1", "Potency": "0.935 µM (active)"}
{"molecule": "CN[C@@H]1C[C@H]2O[C@@](C)([C@H]1OC)n1c3ccccc3c3c4c(c5c6ccccc6n2c5c31)C(=O)N[C@H]4O", "Potency": "1.05 µM (active)"}
{"molecule": "CN(CC(=O)N(Cc1ccc(C2CCCCC2)cc1)c1ccc(C(=O)O)c(O)c1)S(=O)(=O)c1c(F)c(F)c(F)c(F)c1F", "Potency": "37.2 µM (active)"}
{"molecule": "COc1cc2c(Nc3ccc(Cl)c(Cl)c3F)ncnc2cc1OCC1C[C@@H]2CN(C)C[C@H]2C1", "Potency": "16.6 µM (active)"}
{"molecule": "Oc1ccc([C@@H]2Oc3ccc(O)cc3[C@@H]3CCC[C@@H]32)cc1", "Potency": "16.6 µM (active)"}
{"molecule": "FC(F)c1nc2ccccc2n1-c1nc(N2CCOCC2)nc(N2CCOCC2)n1", "Potency": "0.418 µM (active)"}
{"molecule": "C=C1C(=CC=C2CCC[C@]3(C)[C@@H]([C@H](C)CCCC(C)(C)O)CC[C@@H]23)C[C@@H](O)C[C@@H]1O", "Potency": "9.35 µM (active)"}
{"molecule": "COc1cc(C)c(C=CC(C)=CC=CC(C)=CC(=O)O)c(C)c1C", "activity change, negative = cytotoxic": "-1.94%"}
{"molecule": "NC(=O)c1ncn([C@@H]2O[C@H](CO)[C@@H](O)[C@@H]2O)c1O", "activity change, negative = cytotoxic": "4.44%"}
{"molecule": "COc1cccc2c1C(=O)c1c(O)c3c(c(O)c1C2=O)C[C@@](O)(C(C)=O)C[C@H]3O[C@H]1C[C@H](N)[C@H](O)[C@H](C)O1", "Potency": "0.0743 µM (active)"}
{"molecule": "O=C(Nc1cccc(Nc2ncc(Br)c(NCCc3cnc[nH]3)n2)c1)N1CCCC1", "Potency": "16.6 µM (active)"}
{"molecule": "CC(C)OC(=O)[C@H](C)N[P@](=O)(OC[C@H]1O[C@@H](n2ccc(=O)[nH]c2=O)[C@](C)(F)[C@H]1O)Oc1ccccc1", "activity change, negative = cytotoxic": "-14.3%"}
{"molecule": "CC(=O)NC(CS)C(=O)O", "note": "(stereo not given)", "activity change, negative = cytotoxic": "-2.29%"}
{"molecule": "O=C1NC(=O)C(=Cc2ccc3nccc(-c4ccncc4)c3c2)S1", "Potency": "0.372 µM (active)"}
